# ± gives the standard deviation of the averaged measurements. The full data set covers some 6,500 targets. This sample favours those with the largest changes.
# Experiments:
# Test in all cases: NP40-soluble protein abundance relative to vehicle (solubility fold change) (ratio); higher = more soluble protein in presence of ATP
# [1] = target: T1, GBP1 (UniProt P32455)
# T1 sequence (whole entry): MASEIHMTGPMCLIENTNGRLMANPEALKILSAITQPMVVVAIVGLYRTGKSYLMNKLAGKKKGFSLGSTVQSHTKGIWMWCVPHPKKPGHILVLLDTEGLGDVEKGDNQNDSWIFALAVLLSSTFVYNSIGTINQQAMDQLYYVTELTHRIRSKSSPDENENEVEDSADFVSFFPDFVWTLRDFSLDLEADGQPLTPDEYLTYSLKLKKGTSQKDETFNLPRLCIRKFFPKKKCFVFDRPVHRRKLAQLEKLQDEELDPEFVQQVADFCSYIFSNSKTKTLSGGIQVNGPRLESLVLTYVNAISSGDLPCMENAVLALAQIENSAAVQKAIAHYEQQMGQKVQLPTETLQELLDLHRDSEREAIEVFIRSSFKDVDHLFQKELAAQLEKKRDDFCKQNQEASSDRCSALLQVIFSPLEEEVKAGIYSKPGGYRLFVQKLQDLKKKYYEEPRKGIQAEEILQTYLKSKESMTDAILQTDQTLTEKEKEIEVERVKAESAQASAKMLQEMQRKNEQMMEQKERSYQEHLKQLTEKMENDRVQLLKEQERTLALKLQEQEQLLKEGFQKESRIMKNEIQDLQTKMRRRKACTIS
# Summary of the method: (§1)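 Each value is a fold change relative to the detergent-processed vehicle, calculated per replicate from vsn-normalised intensities. Jurkat crude lysate received eight concentrations (0.1 to 10 mM) for 10 min at room temperature and 3 min at 37 °C, then was solubilised in 0.8% NP40 with benzonase (60 min, 4 °C). The ultracentrifuged supernatant was TMT-labelled and run by LC-MS/MS in three independent experiments.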
# [2] = target: T2, NKTR (UniProt P30414)
# T2 sequence (whole entry): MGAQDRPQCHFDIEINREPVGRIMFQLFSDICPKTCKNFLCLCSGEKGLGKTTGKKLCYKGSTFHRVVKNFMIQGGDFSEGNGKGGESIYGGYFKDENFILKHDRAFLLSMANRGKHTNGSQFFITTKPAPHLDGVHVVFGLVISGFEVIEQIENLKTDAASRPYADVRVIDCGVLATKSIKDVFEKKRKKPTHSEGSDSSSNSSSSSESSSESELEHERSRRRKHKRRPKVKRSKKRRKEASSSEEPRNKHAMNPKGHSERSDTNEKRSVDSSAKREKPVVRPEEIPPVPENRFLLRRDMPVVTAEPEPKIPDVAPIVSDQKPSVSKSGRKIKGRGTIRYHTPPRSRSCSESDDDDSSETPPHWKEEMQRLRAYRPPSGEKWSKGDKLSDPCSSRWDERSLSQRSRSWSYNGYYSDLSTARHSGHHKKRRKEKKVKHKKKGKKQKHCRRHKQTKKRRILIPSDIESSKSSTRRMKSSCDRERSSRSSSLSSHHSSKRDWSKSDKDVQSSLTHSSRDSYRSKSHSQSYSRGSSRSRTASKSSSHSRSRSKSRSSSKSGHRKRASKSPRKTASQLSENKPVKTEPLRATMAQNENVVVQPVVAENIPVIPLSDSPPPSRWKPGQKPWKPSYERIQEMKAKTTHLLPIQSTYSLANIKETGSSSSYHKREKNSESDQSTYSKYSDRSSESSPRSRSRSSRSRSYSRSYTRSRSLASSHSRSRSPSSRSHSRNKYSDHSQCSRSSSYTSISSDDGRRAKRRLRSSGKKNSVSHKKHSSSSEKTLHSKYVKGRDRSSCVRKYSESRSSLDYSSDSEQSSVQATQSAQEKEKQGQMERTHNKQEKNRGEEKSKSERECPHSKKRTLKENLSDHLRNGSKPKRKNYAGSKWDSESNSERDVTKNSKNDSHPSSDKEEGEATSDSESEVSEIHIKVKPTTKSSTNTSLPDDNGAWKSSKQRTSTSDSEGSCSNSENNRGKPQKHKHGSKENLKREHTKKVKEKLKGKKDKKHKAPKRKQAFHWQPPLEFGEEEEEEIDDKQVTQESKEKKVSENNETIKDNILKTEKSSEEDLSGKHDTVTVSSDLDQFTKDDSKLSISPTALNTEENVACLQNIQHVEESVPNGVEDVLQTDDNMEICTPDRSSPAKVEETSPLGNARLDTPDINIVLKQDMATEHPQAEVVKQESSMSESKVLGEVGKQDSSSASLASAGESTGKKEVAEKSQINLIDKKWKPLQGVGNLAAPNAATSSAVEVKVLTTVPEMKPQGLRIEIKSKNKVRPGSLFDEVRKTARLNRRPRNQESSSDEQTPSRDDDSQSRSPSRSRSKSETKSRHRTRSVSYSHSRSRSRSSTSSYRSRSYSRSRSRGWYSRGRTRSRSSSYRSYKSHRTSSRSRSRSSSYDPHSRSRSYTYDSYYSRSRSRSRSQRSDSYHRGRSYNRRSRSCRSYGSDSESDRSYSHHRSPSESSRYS
# Summary of the method: as §1
# [3] = target: T3, SEC24C (UniProt P53992)
# T3 sequence (whole entry): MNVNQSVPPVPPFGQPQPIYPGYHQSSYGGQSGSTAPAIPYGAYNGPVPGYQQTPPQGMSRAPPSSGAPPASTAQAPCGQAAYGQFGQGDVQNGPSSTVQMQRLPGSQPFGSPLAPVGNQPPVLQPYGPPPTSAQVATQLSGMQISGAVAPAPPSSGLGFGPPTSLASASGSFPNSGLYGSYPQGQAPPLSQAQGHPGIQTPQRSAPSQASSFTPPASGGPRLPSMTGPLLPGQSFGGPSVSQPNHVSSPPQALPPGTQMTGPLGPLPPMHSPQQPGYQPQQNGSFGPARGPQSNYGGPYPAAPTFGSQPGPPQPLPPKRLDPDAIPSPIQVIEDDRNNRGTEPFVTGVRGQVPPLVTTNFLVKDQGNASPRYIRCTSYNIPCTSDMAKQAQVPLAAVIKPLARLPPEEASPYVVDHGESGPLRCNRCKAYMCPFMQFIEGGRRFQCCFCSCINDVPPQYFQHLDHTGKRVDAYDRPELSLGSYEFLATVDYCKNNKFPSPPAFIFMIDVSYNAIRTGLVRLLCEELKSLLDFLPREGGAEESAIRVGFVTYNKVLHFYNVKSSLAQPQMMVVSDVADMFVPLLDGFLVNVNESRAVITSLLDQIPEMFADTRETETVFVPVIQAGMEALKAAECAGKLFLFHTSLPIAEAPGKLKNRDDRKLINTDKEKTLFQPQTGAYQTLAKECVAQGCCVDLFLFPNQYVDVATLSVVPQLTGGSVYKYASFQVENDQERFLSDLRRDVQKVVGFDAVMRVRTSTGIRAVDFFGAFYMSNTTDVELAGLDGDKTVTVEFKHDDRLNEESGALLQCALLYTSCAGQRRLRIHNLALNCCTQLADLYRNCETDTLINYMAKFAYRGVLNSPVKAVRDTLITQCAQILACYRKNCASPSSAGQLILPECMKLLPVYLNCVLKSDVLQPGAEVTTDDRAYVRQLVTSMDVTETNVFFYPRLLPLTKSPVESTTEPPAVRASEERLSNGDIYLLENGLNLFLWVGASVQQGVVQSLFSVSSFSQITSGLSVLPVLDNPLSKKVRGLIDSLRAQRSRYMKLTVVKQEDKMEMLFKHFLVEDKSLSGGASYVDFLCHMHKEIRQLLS
# Summary of the method: as §1
# [4] = target: T4, SPAG7 (UniProt O75391)
# T4 sequence (whole entry): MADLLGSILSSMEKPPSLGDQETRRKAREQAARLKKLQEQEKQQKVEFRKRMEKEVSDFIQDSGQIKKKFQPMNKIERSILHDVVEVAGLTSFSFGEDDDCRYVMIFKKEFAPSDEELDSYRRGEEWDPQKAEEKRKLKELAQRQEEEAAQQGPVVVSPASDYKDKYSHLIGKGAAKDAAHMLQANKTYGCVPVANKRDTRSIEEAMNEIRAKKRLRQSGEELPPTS
# Summary of the method: as §1
# [5] = target: T5, UniProt O95294|O95294-2|O95294-3|O95294-4
# T5 sequence (whole entry): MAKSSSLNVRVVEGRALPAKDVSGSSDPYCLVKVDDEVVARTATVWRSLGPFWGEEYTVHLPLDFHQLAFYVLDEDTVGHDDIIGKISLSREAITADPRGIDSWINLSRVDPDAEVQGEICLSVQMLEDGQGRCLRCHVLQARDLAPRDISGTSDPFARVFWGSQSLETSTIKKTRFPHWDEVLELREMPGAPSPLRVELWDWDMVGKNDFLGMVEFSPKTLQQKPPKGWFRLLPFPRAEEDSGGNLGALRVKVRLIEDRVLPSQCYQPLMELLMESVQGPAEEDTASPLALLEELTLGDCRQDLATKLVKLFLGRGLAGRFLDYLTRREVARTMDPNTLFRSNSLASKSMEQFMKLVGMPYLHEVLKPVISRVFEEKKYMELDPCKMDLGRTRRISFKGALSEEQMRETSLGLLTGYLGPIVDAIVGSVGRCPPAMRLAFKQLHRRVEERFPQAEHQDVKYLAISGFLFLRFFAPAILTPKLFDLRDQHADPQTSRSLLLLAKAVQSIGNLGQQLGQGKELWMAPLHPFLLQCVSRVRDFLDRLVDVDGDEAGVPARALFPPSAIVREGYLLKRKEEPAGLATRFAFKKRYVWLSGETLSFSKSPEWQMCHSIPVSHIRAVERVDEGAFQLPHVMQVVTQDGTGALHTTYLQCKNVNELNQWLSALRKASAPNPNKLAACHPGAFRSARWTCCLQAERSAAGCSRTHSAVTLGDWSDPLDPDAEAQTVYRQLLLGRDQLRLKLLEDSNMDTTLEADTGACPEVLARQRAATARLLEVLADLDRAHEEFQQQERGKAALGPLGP
# Summary of the method: as §1
# [6] = target: T6, UniProt O95379-3|O95379-4
# T6 sequence (whole entry): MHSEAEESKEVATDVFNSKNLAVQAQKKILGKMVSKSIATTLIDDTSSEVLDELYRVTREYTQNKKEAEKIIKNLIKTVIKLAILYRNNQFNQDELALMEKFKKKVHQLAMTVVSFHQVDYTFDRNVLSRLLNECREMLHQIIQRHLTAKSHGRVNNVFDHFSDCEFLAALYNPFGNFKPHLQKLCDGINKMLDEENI
# Summary of the method: as §1
# [7] = target: T7, UniProt O95983|O95983-2|K7EIE8
# T7 sequence (whole entry): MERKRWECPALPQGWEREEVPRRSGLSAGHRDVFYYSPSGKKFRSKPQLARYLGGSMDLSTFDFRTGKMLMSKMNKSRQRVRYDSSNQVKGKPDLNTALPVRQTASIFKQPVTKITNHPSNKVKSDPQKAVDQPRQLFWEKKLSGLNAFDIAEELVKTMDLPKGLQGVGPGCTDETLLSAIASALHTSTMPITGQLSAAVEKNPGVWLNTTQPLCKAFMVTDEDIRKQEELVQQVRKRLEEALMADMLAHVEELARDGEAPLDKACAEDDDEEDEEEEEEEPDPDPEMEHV
# Summary of the method: as §1
smiles,measurement,setting,value
Nc1ncnc2c1ncn2[C@@H]1O[C@H](COP(=O)(O)OP(=O)(O)OP(=O)(O)O)[C@@H](O)[C@H]1O [adenosine triphosphate],NP40-soluble protein abundance,[1]; concentration: 1mM,0.968 ± 0.053
same,NP40-soluble protein abundance,[1]; concentration: 2mM,0.96 ± 0.0051
same,NP40-soluble protein abundance,[1]; concentration: 4mM,0.945 ± 0.011
same,NP40-soluble protein abundance,[1]; concentration: 6mM,0.979 ± 0.015
same,NP40-soluble protein abundance,[1]; concentration: 8mM,0.922 ± 0.018
same,NP40-soluble protein abundance,[1]; concentration: 10mM,0.936 ± 0.03
same,NP40-soluble protein abundance,[2]; concentration: 1mM,1.53 ± 0.25
same,NP40-soluble protein abundance,[2]; concentration: 2mM,1.63 ± 0.19
same,NP40-soluble protein abundance,[2]; concentration: 4mM,1.68 ± 0.23
same,NP40-soluble protein abundance,[2]; concentration: 6mM,1.83 ± 0.22
same,NP40-soluble protein abundance,[2]; concentration: 8mM,1.75 ± 0.19
same,NP40-soluble protein abundance,[2]; concentration: 10mM,1.75 ± 0.22
same,NP40-soluble protein abundance,[3]; concentration: 1mM,0.99 ± 0.055
same,NP40-soluble protein abundance,[3]; concentration: 2mM,0.987 ± 0.057
same,NP40-soluble protein abundance,[3]; concentration: 4mM,0.98 ± 0.043
same,NP40-soluble protein abundance,[3]; concentration: 6mM,0.919 ± 0.095
same,NP40-soluble protein abundance,[3]; concentration: 8mM,0.981 ± 0.019
same,NP40-soluble protein abundance,[3]; concentration: 10mM,0.984 ± 0.074
same,NP40-soluble protein abundance,[4]; concentration: 1mM,0.972 ± 0.053
same,NP40-soluble protein abundance,[4]; concentration: 2mM,0.964 ± 0.047
same,NP40-soluble protein abundance,[4]; concentration: 4mM,0.964 ± 0.04
same,NP40-soluble protein abundance,[4]; concentration: 6mM,0.969 ± 0.046
same,NP40-soluble protein abundance,[4]; concentration: 8mM,0.9594 ± 0.0036
same,NP40-soluble protein abundance,[4]; concentration: 10mM,0.903 ± 0.058
same,NP40-soluble protein abundance,[5]; concentration: 1mM,0.95 ± 0.03
same,NP40-soluble protein abundance,[5]; concentration: 2mM,0.96 ± 0.069
same,NP40-soluble protein abundance,[5]; concentration: 4mM,1.01 ± 0.058
same,NP40-soluble protein abundance,[5]; concentration: 6mM,0.994 ± 0.11
same,NP40-soluble protein abundance,[5]; concentration: 8mM,0.962 ± 0.13
same,NP40-soluble protein abundance,[5]; concentration: 10mM,0.965 ± 0.15
same,NP40-soluble protein abundance,[6]; concentration: 1mM,0.855 ± 0.036
same,NP40-soluble protein abundance,[6]; concentration: 2mM,0.93 ± 0.019
same,NP40-soluble protein abundance,[6]; concentration: 4mM,0.885 ± 0.032
same,NP40-soluble protein abundance,[6]; concentration: 6mM,0.9504 ± 0.0062
same,NP40-soluble protein abundance,[6]; concentration: 8mM,0.932 ± 0.035
same,NP40-soluble protein abundance,[6]; concentration: 10mM,0.85 ± 0.1
same,NP40-soluble protein abundance,[7]; concentration: 1mM,1.03 ± 0.12
same,NP40-soluble protein abundance,[7]; concentration: 2mM,0.983 ± 0.078
same,NP40-soluble protein abundance,[7]; concentration: 4mM,0.98 ± 0.035

# From the supplement of paper PMC6411743
